The record followed here is ChEMBL document CHEMBL1201862, “PubChem BioAssay data set” (2004).

Among all 400,000 compounds or so, about 2,100 (0.53%) were called active. Not shown: some 14% with an inconclusive outcome. No rule for the calls is given here. Only a selection was taken, and actives are over-represented in it overall.

The target of this assay is Ataxin-2 (Homo sapiens) (UniProt Q99700). In words: qHTS for Inhibitors of ATXN expression. Type of assay: functional. (In qHTS, concentration-response curves come from the screen itself.)
Sequence of Ataxin-2 (Homo sapiens) (Q99700 whole entry): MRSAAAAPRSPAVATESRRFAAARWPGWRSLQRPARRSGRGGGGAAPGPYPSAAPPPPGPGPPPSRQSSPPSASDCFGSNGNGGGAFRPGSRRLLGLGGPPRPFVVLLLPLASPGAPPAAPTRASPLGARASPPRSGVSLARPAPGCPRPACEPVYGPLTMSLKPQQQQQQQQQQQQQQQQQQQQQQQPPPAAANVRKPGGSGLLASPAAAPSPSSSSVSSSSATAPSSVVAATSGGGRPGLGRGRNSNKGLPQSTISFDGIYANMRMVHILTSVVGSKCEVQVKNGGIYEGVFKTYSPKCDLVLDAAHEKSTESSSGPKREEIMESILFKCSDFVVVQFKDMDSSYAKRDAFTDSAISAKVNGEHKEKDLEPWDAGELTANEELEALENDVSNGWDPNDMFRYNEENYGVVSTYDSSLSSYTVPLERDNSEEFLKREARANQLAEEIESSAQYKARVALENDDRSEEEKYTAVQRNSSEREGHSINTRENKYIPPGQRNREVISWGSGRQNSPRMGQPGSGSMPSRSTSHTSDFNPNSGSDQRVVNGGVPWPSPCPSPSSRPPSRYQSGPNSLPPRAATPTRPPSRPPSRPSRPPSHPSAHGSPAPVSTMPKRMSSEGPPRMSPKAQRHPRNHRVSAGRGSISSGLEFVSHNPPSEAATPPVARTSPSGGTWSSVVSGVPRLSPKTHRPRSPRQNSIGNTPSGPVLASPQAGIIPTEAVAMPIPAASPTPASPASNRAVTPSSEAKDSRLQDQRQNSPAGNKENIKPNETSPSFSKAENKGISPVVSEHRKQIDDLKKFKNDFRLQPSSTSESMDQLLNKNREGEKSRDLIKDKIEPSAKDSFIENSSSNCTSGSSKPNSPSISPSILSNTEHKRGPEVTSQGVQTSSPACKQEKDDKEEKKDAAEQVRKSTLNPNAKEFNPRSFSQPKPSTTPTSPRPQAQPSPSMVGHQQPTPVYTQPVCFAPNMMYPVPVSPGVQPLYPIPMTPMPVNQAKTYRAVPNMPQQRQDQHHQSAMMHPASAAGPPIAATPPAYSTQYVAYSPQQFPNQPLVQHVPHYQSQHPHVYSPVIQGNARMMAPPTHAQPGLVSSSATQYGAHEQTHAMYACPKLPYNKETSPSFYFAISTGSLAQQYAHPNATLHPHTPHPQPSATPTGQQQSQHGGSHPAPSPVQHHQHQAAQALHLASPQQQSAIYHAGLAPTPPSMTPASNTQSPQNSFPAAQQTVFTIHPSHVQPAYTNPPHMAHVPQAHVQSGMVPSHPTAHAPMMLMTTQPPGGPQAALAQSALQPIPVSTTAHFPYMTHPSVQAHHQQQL
For `O=C(O)c1cc(-c2ccc(/C=C3/SC(=S)N(Cc4ccccc4)C3=O)o2)ccc1Cl`, the Potency result was “inactive”.

Regarding `C#CCn1/c(=N/C(=O)CSC(C)=O)sc2cc(F)ccc21`, the Potency is 6.7 µM (active).

`CCCCCC(=O)N1C[C@@H](n2cc(-c3ccc(F)cc3)nn2)[C@H](O)C[C@@H]1c1ccc(Cl)cc1`: the Potency is 31.6 µM (active).

Take `Cc1cc(NCCCCO)n2c(nc3ccccc32)c1C#N`: the Potency entry is “inactive”.

Turning to `Cc1sc2ncn(CC(=O)NCCCC(=O)N3CCN(Cc4ccc5c(c4)OCO5)CC3)c(=O)c2c1C`, the Potency result was “inactive”.

`O=C(c1ccccc1)c1ccsc1C(=O)c1ccccc1`: the Potency entry was “inactive”.

In the case of `N#Cc1c(N2CCCCC2)nc(N)c2c(N)nc3c(c12)CC(CCl)O3` (stereo not drawn), the Potency entry is “inactive”.

In the case of `CCC(CC)C(=O)N(C)c1c(C)nc2c(OCCC3CCCCC3)cccn12`, the Potency was 31.6 µM (active).

Consider `Cc1cc2oc3cc(NCCC4CCCN4C)ccc3c(=O)c2cc1C` (stereo not drawn), for which the Potency result is “inactive”.

As to `Cc1ccc(OCC(=O)Nc2ccc(S(=O)(=O)NC3=NCCCCC3)cc2)cc1`, the Potency result was “inactive”.

In the case of `Cc1cccc(-n2c(SCC(N)=O)nc3c(oc4ccccc43)c2=O)c1`, the Potency is 20 µM (active).

`Cc1cc(C(F)(F)F)c(C#N)c(SCC(=O)Nc2nc3cc(Br)ccc3s2)n1`: the Potency result is “inactive”.

Turning to `CC(=O)Nc1ccc(-c2ccnc(-c3ccc(NC(C)=O)cc3)n2)cc1`, the Potency entry is “inactive”.

Consider `COc1ccc(C2C=C(c3ccccc3)Nc3nnnn32)cc1` (stereo not drawn), for which the Potency entry was “inactive”.

In the case of `NC(=O)c1nsc(C(=O)N(c2ccccc2)C(C(=O)NCC2CCCO2)c2ccc3ncccc3c2)c1N` (stereo not drawn), the Potency entry was “inactive”.

Take `O=C(N/N=C/c1cc([N+](=O)[O-])ccc1O)c1ccc2c(c1)OCCO2`: the Potency was 50.1 µM (active).

For `CCOc1ccc(S(=O)(=O)[N-]c2nc3ccccc3nc2-[n+]2ccc(NC(=O)c3ccccc3C)cc2)cc1`, the Potency entry was “inactive”.

With `CCC1CCCCN1C(=O)c1ccc(OC2CCN(C(=O)COC)CC2)cc1` (stereo not drawn), the Potency result is “inactive”.

As for `COc1ccc(C(=O)NNC(=O)CSc2nc3c(=O)n(C)c(=O)n(C)c3[nH]2)cc1`, the Potency result was “inactive”.

`COc1ccc(C2C=C(c3ccccc3)Nc3ncnn32)cc1` (stereo not drawn): the Potency result was “inactive”.

`COCC/N=C1/Sc2nc3ccc(C)cc3cc2CN1Cc1cccs1`: the Potency entry was “inactive”.

Take `Cc1cccc(NC(=O)c2cc(-c3cc(Cl)ccc3O)[nH]n2)c1`: the Potency entry was “inactive”.

As for `COc1ccccc1CNCC(O)Cn1c2ccccc2c2ccccc21` (stereo not drawn), the Potency was 22.4 µM (active).

In the case of `CC(C)(C)CC(C)(C)NCC(O)COCCOc1ccc(Br)cc1` (stereo not drawn), the Potency was 39.8 µM (active).

For the compound `O=C(O)c1ccccc1-c1ccc(C=c2sc3nc4cc(Br)cnc4n3c2=O)o1`, the Potency entry is “inactive”.

For the compound `CCNc1nc(NCC)n2c(SC(C(=O)Nc3cc(Cl)cc(Cl)c3)c3ccccc3)nnc2n1` (stereo not drawn), the Potency was 39.8 µM (active).

`C=CCn1c(=O)c(C#N)cc2c(=O)n3ccccc3nc21`: the Potency result is “inactive”.

As for `c1ccc(C2=NN=C(c3ccncc3)c3ccc4ccccc4c3N2)cc1`, the Potency entry is “inactive”.

Turning to `Nc1ccc2c(c1)nc(O)c1cc(N)ccc12`, the Potency entry is “inactive”.

Consider `COc1ccc(-c2cc(=O)oc3cc(OC(=O)C4CCCCC4)ccc23)cc1`, for which the Potency entry is “inactive”.

Turning to `COC(=O)C1CCN(C(c2cc(OC)c(OC)c(OC)c2)c2sc3nc(C)nn3c2O)CC1` (stereo not drawn), the Potency entry is “inactive”.

On to `CCCCc1c(-c2ccccc2OC)ncn1C1CCCC1`, for which the Potency is 22.4 µM (active).

On to `C/C(=N/NC(=O)c1ccncc1)c1cc2ccc(O)cc2oc1=O`, for which the Potency entry was “inactive”.

For `CCc1c(C)c2ccc(O)c(CN3CCCC3)c2oc1=O`, the Potency entry is “inactive”.

In the case of `Cc1ccc(NC(=O)C2CCCN2c2nn3c(=O)cc(C)nc3s2)cc1` (stereo not drawn), the Potency result was “inactive”.

`O=C(O)c1cccc(CSc2nnc(-c3cccnc3)o2)c1`: the Potency entry is “inactive”.

With `COc1cc2nc(/C=C/c3ccc(N(C)C)cc3)sc2cc1SC`, the Potency result is “inactive”.

As for `O=C(CSc1ccccc1)N1CCN(C(=O)c2ccco2)CC1`, the Potency result is “inactive”.

As for `Nc1cc(Cl)nc(N/N=C/c2c(O)ccc3ccccc23)n1`, the Potency entry was “inactive”.

For the compound `COC(=O)C1C2CC3c4[nH]c5cc(OC)ccc5c4CCN3CC2CC(OC2CCCCO2)C1OC` (stereo not drawn), the Potency entry was “inactive”.

Turning to `C=C(C)COc1ccc(-c2nc(N)ncc2-c2ccc(Cl)cc2)c(O)c1`, the Potency was 39.8 µM (active).

As to `CC(C)CC1c2[nH]c3ccccc3c2CCN1C(=O)CCC(=O)N(C)C` (stereo not drawn), the Potency entry is “inactive”.

With `OCCNc1nc(Nc2ccc(Br)cc2)nc2ccccc12`, the Potency result was “inactive”.

As to `CCOc1ccc2nc(NCCNS(=O)(=O)c3ccccc3)c(C#N)cc2c1`, the Potency result was “inactive”.

As to `O=C(CCC(=O)N1CCOc2ccc(Cl)cc21)NCCCN1CCC(Cc2ccccc2)CC1`, the Potency was 26.7 µM (active).

In the case of `Cc1cc(Nc2cccc(O)c2)c2cccc(Br)c2n1`, the Potency was 8.91 µM (active).

In the case of `O=C1c2cccc3cc([N+](=O)[O-])cc(c23)C(=O)N1CC1CCCO1` (stereo not drawn), the Potency result is “inactive”.

As to `COc1ccc(-c2cc(C(=O)Nc3ccc(C(N)=O)cc3)c3ccccc3n2)cc1OC`, the Potency entry is “inactive”.

In the case of `O=C(CSc1nnc(O)n1CCc1ccccc1)NC1CCCC1`, the Potency entry was “inactive”.

As to `Cn1c(=O)c(/C=C/c2ccc(F)cc2)nc2ccccc21`, the Potency result is “inactive”.

As to `COc1ccc(C2c3ccc4ccccc4c3Oc3ncn(CCN4CCOCC4)c(=N)c32)cc1` (stereo not drawn), the Potency was 14.1 µM (active).

For the compound `O=C(N/N=C/c1ccc([N+](=O)[O-])o1)c1cc2ccccc2o1`, the Potency is 10 µM (active).

`CC(C)(C)c1ccc(C(=O)O/N=C(\N)Cc2cccs2)cc1`: the Potency was 31.6 µM (active).

Take `CCN1C(=O)c2cccc3c(S(=O)(=O)NCC4CCCO4)ccc1c23` (stereo not drawn): the Potency entry was “inactive”.

As for `CCn1c(=O)c(C(=O)NCc2ccc3c(c2)OCO3)c(O)c2ccccc21`, the Potency result is “inactive”.

Regarding `Oc1nc2ccccc2nc1-c1nnnn1Cc1ccccc1`, the Potency result was “inactive”.

As to `COCC(=O)N(CCN(C)C)Cc1cc2cc3c(cc2nc1Cl)OCO3`, the Potency result is “inactive”.

For the compound `COc1ccc(OCC(=O)OCC(=O)NC2CCCCC2C)cc1` (stereo not drawn), the Potency result was “inactive”.

For the compound `COc1ccc(CNc2nc(C)cc(C)c2C#N)cc1`, the Potency result was “inactive”.

`COc1ccc(NC(=O)Cn2nc(C(=O)O)c3ccccc3c2=O)cc1Cl`: the Potency result was “inactive”.

For the compound `CCC1CCCCN1Cc1nc2c(c(=O)n(C)c(=O)n2C)n1CCCc1ccccc1` (stereo not drawn), the Potency entry was “inactive”.

Regarding `CC(C)N1C/C(=C/c2ccsc2)C(=O)/C(=C/c2ccsc2)C1`, the Potency is 39.8 µM (active).

For `COc1ccc([N+](=O)[O-])cc1NC(=O)C(C)OC(=O)CN1C(=O)C2CC=CCC2C1=O` (stereo not drawn), the Potency entry is “inactive”.

For the compound `N=c1c(C(=O)NC2CCCC2)cc2c(=O)n3ccccc3nc2n1C1CCCCC1`, the Potency result was “inactive”.

On to `Cc1ccc2nc3c(cc(C(=O)NC4CCCC4)c(=N)n3C(C)C)c(=O)n2c1`, for which the Potency entry was “inactive”.

Turning to `Cc1nc2nc(-c3ccc(F)cc3)cn2nc1C`, the Potency entry is “inactive”.

Regarding `CCCNS(=O)(=O)c1ccc2nc(NC(=O)c3ccc(F)cc3)sc2c1`, the Potency was 39.8 µM (active).

Consider `Cc1ccc(Cn2nc(C)c(NC(=O)CSc3nc4c(c(C(F)(F)F)n3)CCc3ccccc3-4)c2C)cc1`, for which the Potency was 20 µM (active).
